Structures are written as SMILES. Screen size: about 200,000 compounds; about 4,500 (2.2%) were called active. About 12% were inconclusive and are not listed. The call rests on the fitted dose curve; in most records, active means well fitted inhibition curve with a large enough effect; inconclusive means small, poorly fitted or top-dose-only effect, or effect the other way; inactive means flat fitted curve, though single readings scatter. This excerpt belongs to a sample that is enriched for actives.
Potency means the concentration at half of the fitted maximal effect.

Sequence of Cruzipain (Trypanosoma cruzi) (P25779 123-467 limits assumed): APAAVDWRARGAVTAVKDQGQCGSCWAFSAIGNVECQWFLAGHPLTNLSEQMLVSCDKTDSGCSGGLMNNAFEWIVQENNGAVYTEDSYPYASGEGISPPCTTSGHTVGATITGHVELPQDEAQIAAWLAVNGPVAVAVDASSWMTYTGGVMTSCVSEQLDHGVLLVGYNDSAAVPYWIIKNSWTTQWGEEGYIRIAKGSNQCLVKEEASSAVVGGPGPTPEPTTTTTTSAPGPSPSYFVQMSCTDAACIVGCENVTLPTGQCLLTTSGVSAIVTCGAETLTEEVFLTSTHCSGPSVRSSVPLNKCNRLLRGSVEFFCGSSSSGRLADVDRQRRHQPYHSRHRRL

The experiment addresses Cruzipain (Trypanosoma cruzi) (UniProt P25779). Kind of experiment: qHTS Assay for Promiscuous and Specific Inhibitors of Cruzain (without detergent). Further: nearly all actives have a fitted effect of over 40% in size.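 On max response, negative = inhibition: plate controls were enzyme without inhibitor for no effect and buffer without enzyme for full effect.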 Conditions: purified cruzain, Z-FR-AMC fluorescence, no detergent. Summed up: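 Purified cruzain at 1.5 nM, pre-incubated 15 min with compound at room temperature in 100 mM sodium acetate pH 5.5, 5 mM DTT, 0.00005% Triton X-100. Reaction started with 2 uM Z-FR-AMC; AMC fluorescence increase over 60 s gives rate.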
A general note: Quantitative high-throughput screening tests each substance at several concentrations.
On to `Cc1ccc(S(=O)(=O)n2cnc3ccccc32)c(C)c1`, for which the max response, negative = inhibition was 3.08% (inactive).

For `CCCCOc1ccc(C(=O)N2CC(=O)Nc3ccc(Br)cc3C2c2ccc(F)cc2)cc1` (stereo not given), the Potency was 25.1 µM (active).

For the molecule `Cc1ccc(-c2nnc(Nc3cccc(Br)c3)c3ccccc23)cc1S(=O)(=O)NCC1CCCO1` (stereo not given), the max response, negative = inhibition is -20.7% (inactive).

For the molecule `CCc1ccc(-n2nnc(-c3nc(-c4ccccc4)no3)c2C)cc1`, the max response, negative = inhibition was 11.5% (inactive).

`Cc1cccc(NC(=O)c2ccc3nc(C(C)C)oc3c2)c1C`: the max response, negative = inhibition is -5.86% (inactive).

In the case of `Cc1occc1C(=O)Nc1nnc(-c2ccncc2)s1`, the max response, negative = inhibition was -3.11% (inactive).

Regarding `Cc1ccc(C2=N/C(=C\c3ccc(OS(=O)(=O)c4ccc(C)cc4)cc3)C(=O)O2)cc1`, the Potency was 20 µM (active).

Regarding `COc1ccc(CCNc2nc3c(-c4cccc(F)c4)nnn3c3ccccc23)cc1OC`, the max response, negative = inhibition was 16.6% (inactive).

Turning to `CC1=C(C(=O)N2CCN(c3cccc(C(F)(F)F)c3)CC2)C2(CCCCC2)OC1=O`, the max response, negative = inhibition is -13.5% (inactive).

`CCOc1ccc(NC(=O)c2ncoc2-c2ccco2)cc1`: the max response, negative = inhibition was -16.9% (inactive).

As for `CCN(c1ccccc1)S(=O)(=O)c1ccc(C(=O)Nc2nccs2)cc1`, the max response, negative = inhibition was 0.885% (inactive).

Regarding `CCc1cccc(C)c1NS(=O)(=O)c1ccc(-c2cc(C)no2)s1`, the max response, negative = inhibition is -2.03% (inactive).

Consider `COc1ccc(CCNC(=O)CCCCn2c(=O)c3ccccc3n(Cc3ccccc3C)c2=O)cc1OC`, for which the max response, negative = inhibition is -7.48% (inactive).

Turning to `CC(=O)N1c2ccccc2CC1C(=O)N1CCN(c2ccc(F)cc2)CC1` (stereo not given), the max response, negative = inhibition is 13.9% (inactive).

With `CN(C)c1ccnc(Oc2ccc(F)cc2)c1C#N`, the max response, negative = inhibition was -8.17% (inactive).

For the molecule `Cc1ccc(N2C(=O)C3N=NN(CC(=O)N4N=C(c5cccc6ccccc56)CC4c4ccccc4)C3C2=O)cc1` (stereo not given), the Potency is 7.94 µM (active).

Turning to `O=C1C2N=NN(CC(=O)N3N=C(c4cccc5ccccc45)CC3c3ccccc3)C2C(=O)N1c1ccccc1` (stereo not given), the Potency is 5.01 µM (active).

Consider `CCOC(=O)C1CCN(c2ncnc3c2c(-c2ccccc2)cn3-c2cccc(C)c2)CC1`, for which the max response, negative = inhibition was 9.85% (inactive).

Consider `CCOC(=O)Cn1c(=O)n(C2CCCCC2)c2nc(-c3cccc(OC)c3)nc(C(N)=O)c21`, for which the max response, negative = inhibition was -11% (inactive).

Take `C=CCn1c(C)cc(C(=O)CN2C(=O)c3ccccc3C2=O)c1C`: the max response, negative = inhibition is 4.29% (inactive).

As to `Cc1cc2c(cc1C)N(C(=O)CN1C(=O)c3ccccc3C1=O)C(C)(C)c1ssc(=S)c1-2`, the Potency was 2.51 µM (active).

On to `c1cncc(-c2nc(N3CCNCC3)c3ccccc3n2)c1`, for which the max response, negative = inhibition was 0.953% (inactive).

For `Cc1[nH]c2ccccc2c1/C=N/NC(=O)CNC(=O)c1ccc2c(c1)OCO2`, the max response, negative = inhibition was -1.52% (inactive).

`COc1cc2nc(NCC(C)c3ccccc3)n3nc(-c4ccccc4)nc3c2cc1OC` (stereo not given): the max response, negative = inhibition was 5.17% (inactive).

In the case of `COc1cc(NC(=O)Cn2c(=O)n(Cc3ccco3)c(=O)c3oc4ccccc4c32)cc(OC)c1`, the max response, negative = inhibition was -21.5% (inactive).

Consider `CC(C)NS(=O)(=O)c1ccc(OCC(=O)Nc2ccc3c(c2)OCCO3)cc1`, for which the max response, negative = inhibition is 5.06% (inactive).

In the case of `CCOc1cc(/C=C2/N=C(c3ccc(C(C)(C)C)cc3)OC2=O)cc(Cl)c1OS(C)(=O)=O`, the max response, negative = inhibition is 1.67% (inactive).

For `Cc1nc(SCC(=O)Nc2ccc(C(=O)O)cc2)n[nH]1`, the max response, negative = inhibition is 6.79% (inactive).

Take `CCn1c(SCC(=O)N/N=C/C=C/c2ccccc2[N+](=O)[O-])nnc1-c1ccccc1`: the max response, negative = inhibition was -1.88% (inactive).

In the case of `Cc1ccc(CNC(=O)CCc2c(C)nc3nc(CNC(=O)OC(C)(C)C)nn3c2C)cc1`, the max response, negative = inhibition was 11.1% (inactive).

`O=C(NCC12CC3CC(CC(C3)C1)C2)c1cc2nc(-c3ccccc3)cc(C(F)(F)F)n2n1`: the max response, negative = inhibition was -1.29% (inactive).

As for `Cc1ccccc1NC(=O)CCOc1ccccc1`, the max response, negative = inhibition was -3.79% (inactive).

`O=C(O)c1ccc(Cn2c(SCc3ccc(F)cc3)nc3ccncc32)cc1`: the max response, negative = inhibition is 2.53% (inactive).

Turning to `Cc1noc(/C=C/N(C)C)c1S(=O)(=O)N1CCCC(C(=O)NCc2ccco2)C1` (stereo not given), the max response, negative = inhibition was 14.2% (inactive).

In the case of `CC(NC(=O)C(=O)NN=C1CCC(C(C)(C)C)CC1)c1ccccc1` (stereo not given), the max response, negative = inhibition was 14.7% (inactive).

For `COc1c(Cl)cc(C(=O)N(Cc2ccccc2F)C2CCS(=O)(=O)C2)cc1Cl` (stereo not given), the max response, negative = inhibition is 6.06% (inactive).

Regarding `Cc1cccc(N=C2NN=C(c3c[nH]c4ccccc34)CS2)c1`, the Potency is 7.94 µM (active).

For `Cc1noc(/C=C/c2ccco2)c1S(=O)(=O)N1CCC(C(=O)Nc2ccc(Cl)cn2)CC1`, the Potency is 6.31 µM (active).

Take `O=C(CN1CCN(Cc2ccc(Cl)cc2)C1=O)NCc1ccc(F)cc1`: the max response, negative = inhibition was -6.99% (inactive).

For `COc1ccc(CCNC(=O)CCCn2c(=O)c3ccccc3n(Cc3ccc(C)cc3)c2=O)cc1OC`, the max response, negative = inhibition was -4.62% (inactive).

On to `Cc1cc(C(=O)N/N=C/c2ccc(O)c([N+](=O)[O-])c2)c(C)n1-c1ccc(F)cc1`, for which the Potency was 10 µM (active).

As to `Cc1nc2ccccn2c(=O)c1NC(=O)c1c(F)cccc1F`, the max response, negative = inhibition was -1.01% (inactive).

For `Cc1cnc(C(=O)OCC(=O)Nc2ccc(Cl)cc2Cl)cn1`, the max response, negative = inhibition was -17.8% (inactive).

As to `Cc1cccc(NC(=O)C2CCN(S(=O)(=O)c3c(C)noc3/C=C/c3ccco3)CC2)c1`, the max response, negative = inhibition is 2.41% (inactive).

For the molecule `C/C(=N\NC(=O)Cc1ccc(F)cc1)c1ccc(F)cc1`, the max response, negative = inhibition was 11.2% (inactive).

On to `O=C(CSc1nc2ccccc2[nH]1)N/N=C/C=C\c1ccccc1[N+](=O)[O-]`, for which the max response, negative = inhibition is 10.4% (inactive).

For the molecule `Cc1ccc(C(=O)Nc2nnc(-c3ccncc3)s2)o1`, the max response, negative = inhibition is -16.9% (inactive).

Consider `Cc1ccc(-c2csc(-c3c[nH]c4ccccc34)n2)cc1`, for which the max response, negative = inhibition is 1.08% (inactive).

For the molecule `Cc1cccc(C(=O)NCCCN2CCCC2=O)c1`, the max response, negative = inhibition is -2.37% (inactive).

For `COCC(=O)Nc1nnc(COc2ccccc2)s1`, the max response, negative = inhibition was 2.8% (inactive).

For the molecule `CCn1c(C)nc2cc(C(=O)NNS(=O)(=O)c3ccc(C)cc3C)ccc21`, the max response, negative = inhibition was 9.43% (inactive).

Turning to `COc1ccccc1C(=O)N1CC2(C)CC1CC(C)(C)C2` (stereo not given), the max response, negative = inhibition was 16.4% (inactive).

Take `Cc1nn(CC(=O)Nc2nc3ccccc3s2)c(C)c1[N+](=O)[O-]`: the max response, negative = inhibition is -6.47% (inactive).

As for `N#Cc1ccc(-c2ccc(Cl)cc2)nc1Oc1ccc(F)cc1`, the Potency is 25.1 µM (active).

For the molecule `Cc1nc2ccccc2cc1C(=O)N/N=C/c1ccc([N+](=O)[O-])cc1`, the max response, negative = inhibition was -1.64% (inactive).

Consider `Cc1ccc(C)c(CNC(=O)c2cc3ccccn3n2)c1`, for which the max response, negative = inhibition is -9.01% (inactive).

As to `COC(=O)c1c(-c2cccs2)csc1NC(=O)CSc1ncnc2sc(C)c(C)c12`, the Potency is 6.31 µM (active).

Take `O=S(=O)(O)c1ccc(O)c2ncccc12.O=S(=O)(O)c1ccc(O)c2ncccc12.[Zn]`: the Potency is 3.16 µM (active).

In the case of `COCCN(CCOC)S(=O)(=O)c1ccc(C(=O)Nc2nc3c(s2)CCc2ccccc2-3)cc1`, the max response, negative = inhibition is -1.58% (inactive).

Take `CCOC(=O)c1c(C)n(S(=O)(=O)c2ccc(C)cc2C)c2ccc(NS(=O)(=O)c3ccc(C)cc3C)cc12`: the Potency is 1.58 µM (active).

Regarding `O=C(Nc1cc(Cl)cc(Cl)c1)c1ccc2c(c1)N(Cc1cccc(Cl)c1)C(=O)c1ccccc1S2=O` (stereo not given), the max response, negative = inhibition is -5.94% (inactive).

Take `CCOC(=O)c1ccc2c(c1)N(Cc1cccc(OC)c1)C(=O)c1ccccc1S2(=O)=O`: the max response, negative = inhibition is -13.7% (inactive).

With `COc1cc(/C=N/NC(=O)Nc2ccccc2)ccc1OCCOc1ccccc1C`, the Potency is 25.1 µM (active).

As for `O=C(Nn1c(-c2ccccc2)nc2ccccc2c1=O)c1ccc([N+](=O)[O-])cc1`, the max response, negative = inhibition is 8.42% (inactive).

For `O=C(c1ccco1)n1nc(-c2ccc(Cl)cc2)nc1NCc1ccccc1`, the max response, negative = inhibition is 14.9% (inactive).

Regarding `COc1ccc(CC(=O)N2CC(=O)Nc3ccc(Br)cc3C2c2ccc(F)cc2)cc1OC` (stereo not given), the max response, negative = inhibition is 18.8% (inactive).

For `COc1cccc(/C=C(/CC(=O)Nc2ccc(N3CCOCC3)cc2)c2nc3ccccc3s2)c1`, the max response, negative = inhibition was -7.21% (inactive).

Consider `Cc1ccc(CNC(=O)CCC(=O)N2CC(C)Sc3ccccc32)cc1` (stereo not given), for which the max response, negative = inhibition is 3.17% (inactive).

`Cc1nc(SCC(=O)Nc2cc(C)on2)c2c(C)c(C)sc2n1`: the max response, negative = inhibition was -4.16% (inactive).

On to `Cc1ccc(C)c(NC(=O)CSC2=Nc3ccccc3N=C(c3ccc(F)cc3)C2)c1`, for which the max response, negative = inhibition was 1.61% (inactive).

For the molecule `Cc1cc(C(=O)Nc2ccccc2N2CCOCC2)c2ccccc2n1`, the max response, negative = inhibition was 4.56% (inactive).

For the molecule `Cc1ccc(OCc2nnc(NC(=O)OCC(C)C)s2)cc1`, the Potency is 20 µM (active).

Consider `COCCn1c(C)cc(C2=NNC(=Nc3ccc(F)cc3)SC2)c1C`, for which the max response, negative = inhibition is -3.73% (inactive).

Turning to `C=CCN(CC=C)S(=O)(=O)c1ccc(C(=O)Nc2nc3c(s2)CCc2ccccc2-3)cc1`, the Potency was 10 µM (active).

Take `Nc1nc(N)c2[nH]c(CNc3ccc(C(=O)O)cc3)nc2n1`: the Potency was 3.98 µM (active).

As to `COc1ccc(/C(C)=N/NC(=O)CCC(=O)Nc2ccc(Cl)cc2Cl)c(OC)c1`, the max response, negative = inhibition is 9.51% (inactive).

With `Cc1ccc(C)c(N2CCN(C(=O)CN3C(=O)COc4ccc(S(=O)(=O)N5CCCCCC5)cc43)CC2)c1`, the max response, negative = inhibition was -9.73% (inactive).

`CC(=O)Nc1ccc(S(=O)(=O)NCC2CCC(C(=O)NCCc3ccccc3)CC2)cc1` (stereo not given): the max response, negative = inhibition is -2.5% (inactive).

In the case of `c1ccc(Nc2nc(N3CCOCC3)c3ccccc3n2)cc1`, the Potency was 12.6 µM (active).

Regarding `COc1cc(/C=N/NC(=O)c2ccccc2)ccc1OS(=O)(=O)c1ccccc1`, the max response, negative = inhibition was -10.2% (inactive).

On to `O=C(Nn1c(SCc2ccc([N+](=O)[O-])cc2)nc2ccccc2c1=O)c1ccc(F)cc1`, for which the Potency was 10 µM (active).

For the molecule `COc1ccc(CC(=O)Nc2nnc3n2CCS3)cc1OC`, the max response, negative = inhibition is 3.34% (inactive).

Consider `CC(=O)c1ccc(N2CCN(C3C(=O)c4ccccc4N3C(C)=O)CC2)cc1` (stereo not given), for which the max response, negative = inhibition was 6.9% (inactive).

On to `Cc1ccccc1C(=O)NNC(=O)CN1C(=O)c2ccccc2C1=O`, for which the max response, negative = inhibition is -8.81% (inactive).

For `Cc1cc(C)c(/C=C/c2onc(C)c2S(=O)(=O)N2CCC(C(=O)Nc3ccc(Cl)cc3C)CC2)c(C)c1`, the max response, negative = inhibition is 0.507% (inactive).

Source of the values: PubChem BioAssay AID1476 (National Center for Advancing Translational Sciences (NCATS), 2009).
